This is a sample that favours compounds with a hit; in the whole collection about 3.1% have one here.
Luminol counter – quenches luminol chemiluminescence in Nox1 counter-screen. HRP/luminol/H2O2 chemiluminescence counterscreen. 0.4% of 16,000 active. AID 1823. inhibition, % at 6.7 µM; also: reference of the scale not given here
Nox1 inh – human Nox1 inhibition | HT29 cells, luminol chemiluminescence ROS | 0.81% of 16,000 active | AID 1792 | Q9Y5S8 | inhibition, % at 6.7 µM
Target sequence (Q9Y5S8 whole entry, looked up): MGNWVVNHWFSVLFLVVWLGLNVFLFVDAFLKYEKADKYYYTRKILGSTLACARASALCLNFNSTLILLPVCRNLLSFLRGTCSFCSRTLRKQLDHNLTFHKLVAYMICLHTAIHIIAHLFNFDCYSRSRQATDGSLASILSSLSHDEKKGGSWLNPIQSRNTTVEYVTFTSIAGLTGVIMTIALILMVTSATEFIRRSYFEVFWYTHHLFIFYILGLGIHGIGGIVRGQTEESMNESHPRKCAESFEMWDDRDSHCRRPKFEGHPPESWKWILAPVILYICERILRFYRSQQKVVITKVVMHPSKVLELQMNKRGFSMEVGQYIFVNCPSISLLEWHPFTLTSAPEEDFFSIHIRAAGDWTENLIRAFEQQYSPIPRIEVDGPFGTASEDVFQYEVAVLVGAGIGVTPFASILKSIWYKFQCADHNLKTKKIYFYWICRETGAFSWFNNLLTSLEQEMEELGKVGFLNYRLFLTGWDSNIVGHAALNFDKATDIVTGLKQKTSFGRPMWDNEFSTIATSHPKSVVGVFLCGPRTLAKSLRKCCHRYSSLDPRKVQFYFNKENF
S1P1 agonist – S1P1 (human) receptor agonism; P21453; S1P1 agonist cell-based reporter assay; activation, % at 4.5 µM; 1.5% of 16,000 active; in the data active = activation above about 80%
NOTCH ag – NOTCH pathway agonism | NOTCH signaling luciferase reporter cells, luminescence | activation, % at 2.5 µM | 0.4% of 15,000 active | AID 434982; in the data active = activation above about 2.2%
* marks the source's active call; other numbers are inactive results. Rule as the data show it, unless noted: active = inhibition above about 75%; inactive = the rest.

How did O=C(NC(=O)N1CCOCC1)c1nnc(-c2ccccc2)o1 do in these assays?
Luminol counter: 2; Nox1 inh: -93; S1P1 agonist: -17; NOTCH ag: -1

What do the screens show for `COC(=O)C1=C(N)CC(c2ccccc2)S1` (stereo unspecified)?
Luminol counter: 1; Nox1 inh: -46; S1P1 agonist: 2; NOTCH ag: 0

How did O=C(c1cnn(-c2ccc(Cl)cc2)c1C(F)(F)F)N1CCN(c2ncnc3ccsc23)CC1 do in these assays?
Luminol counter: 1; Nox1 inh: 13; S1P1 agonist: 97*; NOTCH ag: -2

What do the screens show for `N#CCC(=O)NNC(=S)Nc1ccccc1`?
Luminol counter: 18; Nox1 inh: 90*; S1P1 agonist: -10; NOTCH ag: 0

How did COc1ccc(NC(=S)NNC(=O)c2ccc(-n3c(C)ccc3C)cc2)cc1 do in these assays?
Luminol counter: -9; Nox1 inh: 29; S1P1 agonist: 5; NOTCH ag: 0

Results for Cn1c(=O)c2c(O)c(Cc3ccccc3)c(=O)n(C)c2n(C)c1=O ?
Luminol counter: -2; Nox1 inh: -29; S1P1 agonist: -11; NOTCH ag: 0

Results for O=C1c2ccccc2C(=O)N1CNc1ccc(N2CCOCC2)cc1 ?
Luminol counter: -4; Nox1 inh: 98*; S1P1 agonist: -6; NOTCH ag: 0

Results for COc1ccc(C(=O)NNc2c([N+](=O)[O-])cc(C(F)(F)F)cc2[N+](=O)[O-])cc1 ?
Luminol counter: 4; Nox1 inh: 89*; S1P1 agonist: 61; NOTCH ag: 1

How did O=C(N/N=C/c1cc(Cl)cc(Cl)c1O)C(=O)Nc1ccc(Cl)c(Cl)c1 do in these assays?
Luminol counter: -1; Nox1 inh: -66; S1P1 agonist: 14; NOTCH ag: 4.1*

Results for COc1ccc(Oc2ccc(NC(=O)Cc3cccs3)cn2)cc1 ?
Luminol counter: 4; Nox1 inh: -43; S1P1 agonist: -12; NOTCH ag: 0

Results for Cn1c(=O)c2c(NCc3ccccc3)cc(=O)n(C)c2n(C)c1=O ?
Luminol counter: 4; Nox1 inh: -48; S1P1 agonist: -37; NOTCH ag: 8.5*

Results for O=C(Oc1ccccc1N1CCOCC1)c1cccs1 ?
Luminol counter: -1; Nox1 inh: 98*; S1P1 agonist: 7; NOTCH ag: 0

What do the screens show for `C=C(/C(C)=N/O)c1ccccc1`?
Luminol counter: 4; Nox1 inh: -40; S1P1 agonist: 8; NOTCH ag: 0

How did COCCCNC(=S)Nc1ccc(C)cc1 do in these assays?
Luminol counter: -5; Nox1 inh: 10; S1P1 agonist: 0; NOTCH ag: 0

How did O=C(Oc1ccccc1N1CCCCC1)c1ccco1 do in these assays?
Luminol counter: 8; Nox1 inh: 83*; S1P1 agonist: -14; NOTCH ag: -6

What do the screens show for `COc1ccc(C(CC(=O)c2ccccc2)SC(=O)c2ccccc2)cc1` (stereo unspecified)?
Luminol counter: -5; Nox1 inh: 9; S1P1 agonist: 9; NOTCH ag: -1

Results for COC(=O)c1ccc(S(=O)(=O)Nc2ccc(N3CCOCC3)cc2)n1C ?
Luminol counter: 40; Nox1 inh: 91*; S1P1 agonist: 4; NOTCH ag: 0

What do the screens show for `COC(=O)c1cnc(Sc2ccc(Cl)cc2)nc1C(F)(F)F`?
Luminol counter: -4; Nox1 inh: 13; S1P1 agonist: 15; NOTCH ag: -1

Results for Cc1cc(/C(N)=N/OC(=O)c2ccno2)no1 ?
Luminol counter: 4; Nox1 inh: 8; S1P1 agonist: 6; NOTCH ag: 0

How did N/C(=N\OC(=O)c1cccc(C(F)(F)F)c1)c1ccc(OCC(F)(F)F)nc1 do in these assays?
Luminol counter: 1; Nox1 inh: -52; S1P1 agonist: 84*; NOTCH ag: -1

How did O=C(OCCS(=O)(=O)c1ccc(C(F)(F)F)cn1)c1ccccc1 do in these assays?
Luminol counter: -7; Nox1 inh: 33; S1P1 agonist: 43; NOTCH ag: -1

What do the screens show for `N#Cc1c(Cl)c(Cl)c(Cl)c(Cl)c1C#N`?
Luminol counter: 2; Nox1 inh: -11; S1P1 agonist: 110*; NOTCH ag: -1

What do the screens show for `O=[N+]([O-])c1cc(C(F)(F)F)ccc1Oc1ccc(-c2nnco2)cc1`?
Luminol counter: -1; Nox1 inh: 77*; S1P1 agonist: 30; NOTCH ag: -1

How did Cc1cc(OC(C)C)nc(N)n1 do in these assays?
Luminol counter: -3; Nox1 inh: -10; S1P1 agonist: -4; NOTCH ag: 2

How did COCCOc1ccc(N=Cc2ccccc2O)cc1C(=O)O do in these assays?
Luminol counter: -20; Nox1 inh: 11; S1P1 agonist: 0; NOTCH ag: 3.1*

How did Cc1c(C(=O)Cn2ccnc2)sc2ccc(Cl)cc12 do in these assays?
Luminol counter: 8; Nox1 inh: -30; S1P1 agonist: 104*; NOTCH ag: 0

How did COc1ccc(C(=O)NC(=Nc2c(C)cccc2C)SC)cc1 do in these assays?
Luminol counter: 2; Nox1 inh: 3; S1P1 agonist: 101*; NOTCH ag: -1

Results for O=C1C=CC(=O)N1Cc1ccc(Cl)c(Cl)c1 ?
Luminol counter: 3; Nox1 inh: -43; S1P1 agonist: 7; NOTCH ag: -1

Results for CCCCCC[n+]1ccccc1/C=C/c1ccc(N(C)C)cc1 ?
Luminol counter: 22; Nox1 inh: -1; S1P1 agonist: 113*; NOTCH ag: -1

Results for O=C(CCc1ccc(O)cc1)NNc1c([N+](=O)[O-])cc(C(F)(F)F)cc1[N+](=O)[O-] ?
Luminol counter: -4; Nox1 inh: 28; S1P1 agonist: 15; NOTCH ag: 0

What do the screens show for `CCCOc1ccc(NC(C)=O)cc1`?
Luminol counter: -4; Nox1 inh: 3; S1P1 agonist: -9; NOTCH ag: 5.0*

How did Cc1csc(-c2nc(-c3ccc(C(F)(F)F)cc3)no2)c1 do in these assays?
Luminol counter: -1; Nox1 inh: -27; S1P1 agonist: 86*; NOTCH ag: -4

How did N#C/C(=C\c1ccc(Cl)cc1Cl)C(=O)c1ccsc1 do in these assays?
Luminol counter: 3; Nox1 inh: -47; S1P1 agonist: -1; NOTCH ag: -1

Results for COc1ccc(N=CC2=C(Cl)c3cc(Cl)ccc3SC2)cc1 ?
Luminol counter: -6; Nox1 inh: -35; S1P1 agonist: 5; NOTCH ag: 0

Results for O=C(NNc1c(Cl)cccc1Cl)c1ccc([N+](=O)[O-])o1 ?
Luminol counter: 4; Nox1 inh: -4; S1P1 agonist: 0; NOTCH ag: -5

What do the screens show for `O=C(Nc1ccccc1)Oc1cccc(F)c1OC(=O)Nc1ccccc1`?
Luminol counter: 3; Nox1 inh: -38; S1P1 agonist: -5; NOTCH ag: 0

How did O=C1c2ccccc2N(c2ccccc2)C(=O)C1(Cl)Cl do in these assays?
Luminol counter: -1; Nox1 inh: -11; S1P1 agonist: 8; NOTCH ag: 0

What do the screens show for `COCCOc1ccc([N+](=O)[O-])cc1C(=O)O`?
Luminol counter: -3; Nox1 inh: 5; S1P1 agonist: -6
